# HCV inhibitor: qHTS Assay for Inhibitors of Hepatitis C Virus (HCV); actives 3.4% (n = 340,000); Potency, µM (series often up to 41.8 µM), actives largely listed as inhibitors; Huh7.5.1 HCVcc-Cre infection, luciferase reporter, 44 h
#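 A cell-based infection assay in which seeded cells (1,000 per well) receive test compound after 4 h, are inoculated with HCVcc-Cre at approximately 0.5 moi, and are incubated 44 h before luminescence detection.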
# NS1 function inh: qHTS Assay for Inhibitors of Influenza NS1 Protein Function. Potency, µM (doses to about 46.1 µM). actives 0.4% (n = 270,000); calls by dose curve; note: actives are rising curves; nearly all actives have a fitted effect of over 50% in size
#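 Read-out: OD600 growth recovery of NS1-expressing budding yeast. Cells grown overnight at 30C in -URA glucose medium, washed, resuspended and diluted 1:100 in 2% galactose assay medium, pH 6.0. Same strain lacking NS1 served as positive control.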
# Pf growth 96h: Primary qHTS for delayed death inhibitors of the malarial parasite plastid, 96 hour incubation; Potency, µM (series often up to 28.7 µM), hits mostly inhibitors; actives 6.9% (n = 320,000); P. falciparum luciferase reporter growth, 96 h; AID 504834, 2011
#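 Two-generation exposure (96 h) targets delayed-death phenotype. Reporter parasites carrying integrated firefly luciferase, in red cells at 2% hematocrit and 0.05% parasitemia final, kept at 37 C, 5% CO2; luminescence loss indicates inhibition.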
# SARS PLpro yeast: qHTS of Yeast-based Assay for SARS-CoV PLP; actives 0.19% (n = 330,000); AID 485353, 2010; S. cerevisiae expressing SARS-CoV PLpro, growth rescue; Potency, µM (doses to about 32.9 µM), usual class: activators; calls by dose curve; note: nearly all actives have a fitted effect of over 55% in size
# Pf growth 48h: Primary qHTS for delayed death inhibitors of the malarial parasite plastid, 48 hour incubation; P. falciparum luciferase growth in erythrocytes, 48 h; Potency, µM (doses to about 28.7 µM), most hits filed as inhibitors; actives 5.9% (n = 310,000); AID 504832, 2011
#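 Erythrocytes infected with P. falciparum carrying an integrated firefly luciferase reporter (2% hematocrit, 0.1% parasitemia final) were exposed to compounds in RPMI 1640 with 0.5% Albumax at 37 C, 5% CO2. Growth inhibition was scored as reduced luminescence.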
# AMA1 RON2 block: qHTS for Inhibitors of AMA1-RON; Towards Development of Antimalarial Drug Lead: Primary Screen; AlphaScreen AMA1-biotinylated RON2 peptide binding; Plasmodium falciparum AMA1 (3D7) - RON2 peptide interaction; AID 720542, 2013; Potency, µM (highest dose often 58.2 µM), actives largely listed as inhibitors; actives 0.2% (n = 360,000); note: nearly all actives have a fitted effect of over 45% in size
#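 AMA1 (3D7) with his tag at 25 nM final met compounds first, then biotinylated RON2 peptide at 25 nM; detection used donor plus acceptor beads, 10 µg/mL apiece, read by AlphaScreen after 30 min at room temperature.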
# Numbers stand for hits; n = inactive; u = inconclusive; x = no result shown; [ ] = remark or other dose. An excerpt weighted towards active compounds, which were near 12% of everything screened. Unless noted, calls come from the whole dose curve; as a rule, active = well fitted curve in the direction sought with a large enough effect; inconclusive = small, poorly fitted or top-dose-only effect, or another doubt; inactive = no such curve, though single readings can be large; an effect the other way counts as inactive or inconclusive.
SMILES,HCV inhibitor,NS1 function inh,Pf growth 96h,SARS PLpro yeast,Pf growth 48h,AMA1 RON2 block
COc1ccc(CCC(=O)Nc2cc(S(C)(=O)=O)ccc2Cl)cc1,x,x,n,n,n,x
Cc1ccc(S(=O)(=O)c2nc(-c3ccccc3Cl)oc2N(C)C)cc1,20µM,n,u,n,n,n
O=C(Nc1ccc(Cl)cc1)C1C2C=CC3(O2)C1C(=O)N(CCN1CCCCC1)C3C(=O)NC1CCCCC1 (stereo unspecified),u,n,u,n,u,n
CSc1nc(=NC(C)=O)ss1,n,n,5.22µM,n,n,n
COc1cc(C(=O)Nc2ccc(C#N)cc2)c([N+](=O)[O-])cc1OC,n,x,10µM,n,n,n
CN(CCc1ccccc1)C(=O)c1ccc(NC(=O)Cc2ccc(NC(=O)C3CCN(C(=O)c4ccccc4)CC3)cc2)cc1,n[8.37 µM],x,x,x,x,u
Cc1ccc(C)c(OCc2ccc(C(=O)Nc3ccc([N+](=O)[O-])cn3)o2)c1,2.5µM,x,n,n,u,n
Cc1ccc(C)c(Cn2c(CN(C)Cc3ccccc3)nc3c2c(=O)n(C)c(=O)n3C)c1,u,n,13µM,n,x,n
Cc1ccc(NC(=O)c2cc(-c3ccc(C)c(C)c3O)n[nH]2)cc1C,u,n,u,n,u,n
O=C(c1cc2ccccc2oc1=O)N1CCN(CCc2ccccc2)CC1,n,n,9.3µM,n,n,n
CN1c2ccccc2-c2nc3ccccc3n2C1c1ccccn1 (stereo unspecified),n,n,x,n,9.3µM,n
O=C(CCSCc1cccc(Cl)c1)NCCc1ccccc1,n,n,u,n,n,n[11.6 µM]
C=C1C(=O)OC2C1CCC(C)C1C=CC(=O)C12C (stereo unspecified),u,x,x,x,x,n
N#Cc1ccccc1Cn1cc(/C=N/Nc2ccc([N+](=O)[O-])cn2)c2ccccc21,2.51µM,x,5.22µM,n,u,n
Cc1ccc(-c2c[n+](CC(=O)Nc3nc(-c4ccc(F)cc4)cs3)c3n2CCC3)cc1,u,n,3.7µM,n,u,n
CC(C)C[C@H](NC(=O)c1nc[nH]c1C(=O)NC(c1ccccc1)c1ccccc1)C(=O)OCc1ccccc1,u,u,2.94µM,n,3.7µM,n
C[C@H]1CN([C@@H](C)CO)C(=O)CCCn2cc(nn2)CO[C@@H]1CN(C)C(=O)Nc1ccc2c(c1)OCCO2,x,x,x,x,x,n
COc1ccc(CNCc2cc(Cl)ccc2O)cc1,u,x,13.1µM,n,9.28µM,n
CCC(=O)Nc1nc(CC(=O)Nc2ccccc2)cs1,n,n,u,n,n,n
CCCCCc1cc(=O)oc2c(C(CCN3CCCC(C)C3)c3ccc(N(C)C)cc3)c(OC)cc(OC)c12 (stereo unspecified),n,u,8.28µM,n,u,14.1µM
C=C(C)[C@H]1Cc2c(ccc3c2O[C@@H]2COc4cc(OC)c(OC)cc4[C@@H]2C3=O)O1,x,u,6.7µM,x,u,x
C=CCN(c1cccc(C(F)(F)F)c1)S(=O)(=O)c1cccc(C(=O)OCC(=O)NC)c1,n,n,12µM,n,u,n
O=C(NC1CCCC1)C(c1cccs1)N(Cc1ccco1)C(=O)Cn1nnc(-c2cccs2)n1 (stereo unspecified),u,n,n,n,u,n
COc1ccccc1C(=O)Nc1c(C(=O)N(CCN(C)C)Cc2ccco2)oc2ccccc12,u,n,10µM,n,u,n
Nc1nc(SCc2ccc(Cl)cc2Cl)nc2nc3c(cc12)CCCC3,8.91µM,n,13.1µM,n,8.28µM,n
SMILES,HCV inhibitor,NS1 function inh,Pf growth 96h,SARS PLpro yeast,Pf growth 48h,AMA1 RON2 block
COc1ccc(Br)cc1C(C[N+](=O)[O-])c1c(N)n(C)c(=O)n(C)c1=O (stereo unspecified),3.98µM,n,u,n,3.7µM,n
CC(C)(C)COS(=O)OCC(C)(C)C,x,n,x,x,x,x
CCOc1ccccc1C(=O)NC1CCN(Cc2ccccc2)CC1,n,n,u,n,u,n
CSc1nc(N)c2c3c(sc2n1)CN(C)CC3,u,n,4.7µM,n,x,n
COc1ccc2cc3cc(C(=O)NCCN4CCc5ccccc5C4)oc3nc2c1,u,n,u,n,3.3µM,n
O=C(NC(=S)Nc1cccc(NC(=S)NC(=O)c2ccco2)n1)c1ccco1,u,n,1.3µM,n,n,n
CNC(=S)N1N=C(c2ccc(C)cc2)CC1c1ccc(Cl)cc1 (stereo unspecified),u,n,8.28µM,n,x,n
Cc1ccc(S(=O)(=O)NCl)cc1,x,x,n,x,n,x
COc1ccc(CCN(C)C(=O)c2cnc(C)cn2)cc1OC,n,n,n,n,n,n
O=C(O)C1C2OC(C(Br)C2Br)C1C(=O)O (stereo unspecified),n,x,x,x,x,n
CC(C)c1nnc(NC(=O)CCS(=O)(=O)c2nc(-c3cccs3)cc(C(F)(F)F)n2)s1,n,n,0.738µM,n,n,n
CC1(C(=O)NS(=O)(=O)c2ccc(C#N)cc2)CCN1C(=O)C1(c2ccccc2)CCCC1 (stereo unspecified),x,x,x,x,x,n
COc1cc(Cn2c(-c3ccc(O)c(OC)c3)nc3ccccc32)ccc1O,n,n,13µM,n,2.9µM,n
O=C(CCCCCN1C(=O)[C@@H]2Cc3ccccc3CN2C1=O)NCCc1ccccc1,n,n,u,n,u,n
Cc1cc(C)c(C)c(S(=O)(=O)NCc2ccc(C(=O)NCC3CCCO3)cc2)c1C (stereo unspecified),n,n,u,n,n,n
O=C(c1[nH]c(C(F)(F)F)nc1-c1ccccc1)N1CCOCC1,x,x,x,x,x,n
O=[N+]([O-])c1ccc(CNCc2cc(Cl)ccc2O)cc1,u,x,u,n,11.7µM,n
Cc1ccccc1NC(=S)Nc1cccc2cnccc12,n,x,9.3µM,n,5.2µM,n
Cc1ccsc1/C=C1\CCc2ccccc2C1=O,n,n,10.4µM,n,x,n
CCOC(=O)Cn1nc2sc3ccccc3n2c(=O)c1=O,n,n,n,n,n,n
COc1ccc(N(C(=O)CCl)C(C)(C(=O)Nc2c(C)cccc2C)c2ccccn2)cc1 (stereo unspecified),n,n,u,n,4.65µM,n

# Compound activity (PubChem)
